Data on 29 compounds can be found in PubChem BioAssay (NCATS).

Where “and” joins values, the source holds several entries; their conditions need not be identical. Identical values can stand only once. Inconclusive results are not listed. More than one record can exist for a structure, and the calls need not agree. Calls of active or inactive are those of the source. Calls come from the whole dose curve; as a rule, active = well fitted curve in the direction sought with a large enough effect; inconclusive = small, poorly fitted or top-dose-only effect, or another doubt; inactive = no such curve, though single readings can be large; an effect the other way counts as inactive or inconclusive.

The nature of assay [1]: Viability qHTS for spleen associated tyrosine kinase inhibitor (SYKi) naive MV4-11 cells (AID 1963823). Note: nearly all actives have a fitted effect of over 40% in size. Note: potency is the fitted concentration of half-maximal effect. Put shortly:
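In this viability screen, compounds acted on SYK inhibitor naive MV4-11 cells for three days (72 hr, 37 C). Remaining viable cells were measured by CellTiter-Glo luminescence following a 10 min room-temperature development.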
Background: Quantitative high-throughput screening tests each substance at several concentrations.

Assay [2] can be described thus: Viability qHTS for spleen associated tyrosine kinase inhibitor (SYKi) drug resistant MV4-11 cells (AID 1963824). Note: nearly all actives have a fitted effect of over 35% in size. Note: potency is the fitted concentration of half-maximal effect. Put shortly:
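SYK-inhibitor-resistant MV4-11 AML cells were seeded at 500 per well onto compound and cultured 72 hours (37 °C, 5% CO2). CellTiter-Glo was then added, and after 10 min at room temperature, luminescence gave viability.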

Assay [3] is described as follows: Quantitative highthroughput screen to assess conditional lethalithy of NOMO1 cells grown in RPMI1640 with untreated serum (RPMI+s) (AID 1963876).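 For Viability: 100% = DMSO wells and 0% = empty wells without cells.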 Note: nearly all actives have a fitted effect of over 35% in size. Note: potency is the fitted concentration of half-maximal effect. An outline of the steps:
(§1)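 Each medium arm—HPLM with 10% dialyzed FBS, or RPMI1640 with 5 mM glucose and 10% untreated or dialyzed FBS—was screened against an 11-point, 3-fold compound titration for 48 h at 37 °C, with CellTiter-Glo luminescence as endpoint.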

Assay [4] can be described thus: Quantitative highthroughput screen to assess conditional lethalithy of NOMO1 cells grown in RPMI1640 with dialyzed fetal bovine serum (RPMI+ds) (AID 1963877).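 Note: series mostly up to about 46 µM; 100% = DMSO control wells and 0% = empty wells; nearly all actives have a fitted effect of over 30% in size.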 Put shortly:
as §1

The nature of assay [5]: Quantitative highthroughput screen to assess conditional lethalithy of NOMO1 cells grown in Human Plasma-Like Medium with dialyzed fetal bovine serum (HPLM+ds) (AID 1963878).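 For Viability: 100% = DMSO wells and 0% = empty wells on each plate.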 Note: nearly all actives have a fitted effect of over 35% in size. Note: potency is the fitted concentration of half-maximal effect. Put shortly:
as §1

Assay [6] can be described thus: Quantitative highthroughput screen to assess conditional lethalithy of P12 Ichikawa cells grown in Human Plasma-Like Medium with dialyzed fetal bovine serum (HPLM+ds) (AID 1963879). For Viability: series mostly up to about 46 µM. Note: nearly all actives have a fitted effect of over 35% in size. Note: potency is the fitted concentration of half-maximal effect. To be noted: Potency: viability. An outline of the steps:
as §1

A short description of assay [7]: Quantitative highthroughput screen to assess conditional lethalithy of P12 Ichikawa cells grown in RPMI1640 with dialyzed fetal bovine serum (RPMI+ds) (AID 1963880). To be noted: Potency: P12-Ichikawa viability. Put shortly:
as §1

Assay [8] is described as follows: Quantitative highthroughput screen to assess conditional lethalithy of SEM cells grown in RPMI1640 with dialyzed fetal bovine serum (RPMI+ds) (AID 1963884). Put shortly:
as §1

Assay [9] is described as follows: Cellular viability qHTS for adrenocortical cancer (ACC) cell line SW-13 (AID 1963989).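 Note: cells grown in serum-free medium with ITS supplement; % is set by controls: 0 for no effect and ±100 for the full control effect; nearly all actives have a fitted effect of over 65% in size.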 The settings on record: SW-13 ACC cells viability, CellTiter-Glo, 48 h; activity (max response): stronger effect = lower value. Put shortly:
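SW-13 cells in ITS-supplemented serum-free DMEM were plated overnight, then exposed for 48 h at 37C to compound titrations (up to 46 uM final). Viability was read by CellTiter-Glo luminescence; four-parameter logistic fits gave IC50 and efficacy.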

A short description of assay [10]: Cellular viability qHTS for adrenocortical cancer (ACC) cell line NCI-H295R (AID 1963990). Note: nearly all actives have a fitted effect of over 60% in size. Note: potency is the fitted concentration of half-maximal effect. Put shortly: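 Luminescent ATP read-out (CellTiter-Glo, 20 min RT) after 48 h drug exposure of NCI-H295R cells; a titration up to 46 uM final. Data normalized to doxorubicin (100% inhibition) and DMSO (0%); 4-parameter fit gives IC50, max response.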
Assay [11] in a line: Quantitative highthroughput screen to assess conditional lethalithy of P12 Ichikawa cells grown in RPMI1640 with untreated serum (RPMI+s) (AID 1963881). The settings on record: Potency: viability. Put shortly: as §1
A short description of assay [12]: Quantitative highthroughput screen to assess conditional lethalithy of SEM cells grown in Human Plasma-Like Medium with dialyzed fetal bovine serum (HPLM+ds) (AID 1963882). Put shortly:
as §1

Assay [13] is described as follows: Quantitative highthroughput screen to assess conditional lethalithy of SEM cells grown in RPMI1640 with unreated serum (RPMI+s) (AID 1963883). Put shortly:
as §1

Consider `Cc1ccccc1C1=CCN(C)CC1`, for which the Potency result in assay [1] and in [2] was “inactive” each time.

For `C[C@H](CCC(=O)O)C[C@H](C)C[C@H](C)C(=O)/C=C(\O)[C@H](C)C[C@H](C)C/C=C/[C@@H](C)[C@@H](O)[C@@H](C)[C@@H](O)C[C@@H]1CC[C@@](C)([C@H]2CC[C@@](C)([C@@H](C)O)O2)O1`, the values for the Potency in assay [1] and in assay [2] were 2520 nM (active) and 2820 nM (active), respectively.

As for `CCc1[nH]c2ccc(OC)cc2c1CCN(C)C`, the Potency in [1] was 10300 nM (active). Further, the Potency entry in assay [2] is “inactive”.

Regarding `CC12Cc3cn[nH]c3C=C1CCC1C2CCC2(C)C1CCC2(C)O` (centres undefined), the Potency was 25900 nM (active) in assay [1] and 20600 nM (active) in [2].

Turning to `O=[N+]([O-])/N=C1\NCCN1Cc1ccc(Cl)nc1`, the Potency result in [1] and in assay [2] was “inactive” in each case.

As for `CO[C@H]1[C@@H](O)[C@@H](C)O[C@@H](O[C@@H]2C=C3C(OC(C)=O)CC4(O)C(CC[C@]5(C)[C@@H](C6=CC(=O)OC6)CC[C@]45O)[C@@]3(C)CC2)[C@@H]1O` (some centres undefined), the Potency in assay [1] is 68.5 nM (active); in assay [2], 76.9 nM (active).

Turning to `CO[C@@H]1[C@H](O)[C@@H](O[C@@H]2C[C@H]3CC[C@@H]4C(CC[C@]5(C)[C@@H](C6=CC(=O)OC6)CC[C@]45O)[C@@]3(C)[C@H](O)C2)O[C@H](C)[C@@H]1O` (some centres undefined), the Potency was 63.2 nM (active) in [1] and 28.2 nM (active) in [2].

As to `C#C[C@]1(O)CC[C@H]2[C@@H]3CC[C@H]4Cc5nc6nc7ccccc7n6cc5C[C@]4(C)[C@H]3CC[C@@]21C`, the Potency was 9200 nM (active) in assay [1] and 7310 nM (active) in assay [2].

For `CC(=O)OC12C(O)C(C)C3(O)C4C=C(C)C(=O)C4CC(CO)=CC3C1C2(C)C` (centres undefined), the Potency result in assay [1] and in assay [2] was “inactive” each time.

In the case of `COC1CC(OC2CCC3(C)C(=CCC4C3CCC3(C)C(C(C)OC5OC(COC6OC(CO)C(O)C(O)C6O)C(O)C(O)C5O)CCC43O)C2)OC(C)C1OC1OC(C)C(O)C(OC)C1O` (centres undefined), the viability (% of control) in assay [1] is 91.8% [at 9.25 µM] (inactive). Also, the viability, % of control in assay [2] is 87.9% [at 9.25 µM] (inactive).

Regarding `CC[C@@H]1C[C@H]2CC[C@H](O2)[C@H](C)C(=O)O[C@@H](C)C[C@@H]2CC[C@@H](O2)[C@@H](C)C(=O)O[C@H](CC)C[C@H]2CC[C@H](O2)[C@H](C)C(=O)O[C@@H](C)C[C@@H]2CC[C@@H](O2)[C@@H](C)C(=O)O1`, the results for the Potency in [1] and in assay [2] were 30.6 nM (active) and 19.3 nM (active), respectively.

With `C[C@@H]1O[C@@H](OC2CCC3(C=O)C(CCC4C3CCC3(C)C(C5=CC(=O)OC5)C(O)CC43O)C2)[C@H](O)[C@H](O)[C@H]1O[C@@H]1O[C@H](CO)[C@@H](O)[C@H](O)[C@H]1O` (some centres undefined), the figures for the Potency in [1] and in assay [2] were 2170 nM (active) and 1720 nM (active), respectively.

Turning to `CC(C)=CCC[C@]1(C)C=Cc2c(O)c3c(c(CC=C(C)C)c2O1)O[C@]12C(=C[C@@H]4CC1C(C)(C)O[C@@]2(C/C=C(/C)C(=O)O)C4=O)C3=O`, the figures for the Potency in assay [1] and in assay [2] were 517 nM (active) and 461 nM (active), respectively.

Turning to `CC/C=C/C=C/C1(C)OC(OC)=C(C(=O)C2C(C)C(=O)c3cc(OC)c(O)c(O)c3C2(C)O)C1=O` (centres undefined), the Potency in [1] and in [2] was 10000 nM (active) throughout.

`C=C[C@H]1[C@H](O[C@@H]2O[C@H](CO)[C@@H](O)[C@H](O)[C@H]2O)OC=C2C(=O)OCC[C@H]21`: the Potency entry in assay [1] and in assay [2] was “inactive” throughout.

Turning to `Cc1c(C(=O)Nc2cccc(C(F)(F)F)c2)cc(-c2ccccc2)n1CCCN1CCOCC1`, the Potency is 14600 nM (active) in [1] and 16600 nM (active) in assay [2]. Also, the Potency result in assay [3] was “inactive”.

As to `CC(C)c1cccc(C(C)C)c1O`, the Potency result in [1], in assay [2], in [3], in assay [4], in [5] and in assay [6] was “inactive” throughout. Further, the Potency result in [7] and in assay [8] was “inactive” each time. For the same compound, in assay [9], the activity (max response) was 18.8% (inactive) and -6.92% (inactive). Besides, in [10], the Potency result is “inactive and 23.1 µM (active)”.

On to `C[C@]12CC[C@H](O)C[C@H]1CC[C@@H]1[C@@H]2[C@H](O)C[C@]2(C)[C@@H](c3ccc(=O)oc3)CC[C@]12O`, for which the Potency in assay [1] was 18.4 nM (active); in assay [2], 14.6 nM (active).

In the case of `C[N@@+]1(CC2CC2)CC[C@]23c4c5ccc(O)c4O[C@H]2C(=O)CC[C@@]3(O)[C@H]1C5`, the Potency result in [1] and in assay [2] was “inactive” each time.

For the compound `COc1cc(OC)c(OC)cc1C=O`, the Potency entry in assay [1], in assay [2], in assay [3], in assay [4], in assay [5] and in assay [6] was “inactive” each time. Moreover, the Potency result in [11] and in [12] was “inactive” in each case. Besides, in assay [9], the activity (max response) was 8.71% (inactive).

As to `COc1ccc2c(c1)[nH]c1c(C)nccc12`, the Potency in assay [1] was 13000 nM (active); in [2], 14600 nM (active).

Regarding `Oc1ccc2c3c1O[C@H]1[C@H](N(CCCl)CCCl)CC[C@@]4(O)[C@@H](C2)N(CC2CC2)CC[C@]314`, in assay [1], the viability (% of control) was 89.3% [at 9.25 µM] (inactive). In assay [2], the viability, % of control is 83.4% [at 9.25 µM] (inactive).

Regarding `CC12CCC3C(CCC4(O)CC(O)CCC34C=O)C1(O)CCC2C1=CC(=O)OC1` (centres undefined), the Potency in [1] is 366 nM (active); in [2] it was 231 nM (active).

Regarding `CC(=O)OC[C@]12C[C@H](OC(C)=O)C(C)=C[C@H]1O[C@@H]1[C@H](O)[C@@H](O)[C@@]2(C)[C@]12CO2`, the Potency entry in assay [1] and in assay [2] was “inactive” in each case.

In the case of `Cc1sc2c(c1C)C(c1ccc(Cl)cc1)=N[C@@H](CC(=O)OC(C)(C)C)c1nnc(C)n1-2`, the Potency in [1] is 105 nM (active); in assay [2] it was 118 nM (active); in [3], 526 nM (active); in assay [5], 418 nM (active); in [6], 1660 nM (active); in [13], 235 nM (active). In addition, the Potency in assay [10] is 3980 nM (active).

`COc1ccc2c(c1)/C(=C/c1cnc[nH]1)C(=O)N2`: the figures for the Potency in [1] and in [2] were 461 nM (active) and 1640 nM (active), respectively.

Take `CCCCCCn1c(=O)c(C(=O)Nc2ccc(C(=O)OCCC)cc2)c(O)c2ccccc21`: the viability (% of control) in assay [1] was 62.6% [at 9.25 µM] (inactive). Besides, the viability, % of control in assay [2] is 83.2% [at 9.25 µM] (inactive).

Turning to `CCN1C[C@]2(COC)[C@H](O)C[C@H](OC)[C@]34[C@@H]5C[C@]6(O)[C@H](OC(=O)c7ccccc7)[C@@H]5[C@@](O)([C@H]([C@H](OC)[C@H]23)[C@@H]14)[C@@H](O)[C@@H]6OC`, the Potency entry in assay [1] and in [2] was “inactive” in each case.

Take `C[C@]12CC[C@H](O)CC1=CC[C@@H]1C2CC[C@]2(C)[C@@H](C3=CC(=O)OC3)CC[C@]12O` (some centres undefined): the Potency was 11400 nM (active) in [1] and 4040 nM (active) in assay [2].
